Data as given in PubChem BioAssay.
Activity calls are given as the source filed them.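 Rule for the calls, unless noted: active = fluorescence slope after compound addition differing from the mean of all screened samples at 99.7% confidence, in either direction; inactive = the rest.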

What was measured:
[1] = inhibitors of TNFa-induced NFkB p65 translocation, primary screen, imaging, HUVEC, MLSMR starter and 10KST1 sets (AID 438;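 active = inhibition above 20% together with a positive visual image hit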;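 note: compound added about 3h40 before a 20 min TNFalpha stimulation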;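 for inhibition: signal is the nuclear over cytoplasmic p65 intensity ratio per well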); details: HUVEC TNFa-induced p65 nuclear translocation; cell count: measured here: nuclei count (cytotoxicity indicator), at 2.08 µM; inhibition: at 2 µM, stronger effect = higher value, 0% TNFa-plus-vehicle, 100% no-TNFa wells
[2] = reduction of polyQ htt aggregates in cells – imaging, exon1htt(103Q)mCFP cells, high-content imaging, primary screen (AID 483;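 active = visual image review flags a hit and inhibition of aggregation exceeds 20%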;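 note: compound exposure lasted 3 days before fixation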;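 for nuclei count: percent of the per-plate median nuclei count of sample wells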); details: exon1htt(103Q)mCFP cell line, aggregate imaging, at 2 µM; inhibition of aggregation: stronger effect = higher value; nuclei count: measured here: cell count, toxicity
[3] = endothelial E-selectin expression blockers – imaging, HUVEC, immunofluorescence, MLSMR starter and 10KST1 sets, primary screen (AID 487;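 active = visually confirmed hit in the image check and inhibition above 20%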;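 for inhibition: signal is fraction of cell area covered by stained E-selectin grains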;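 for nuclei count: 100% = median nuclei count of all wells on the same plate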); details: HUVEC TNFalpha-induced E-selectin immunofluorescence imaging, at 2 µM; inhibition: stronger effect = higher value; nuclei count: measured here: cell number, toxicity
[4] = target: Voltage-gated potassium channel subunit beta-2 (Rattus norvegicus) (UniProt P62483); experiment: inhibitors of rat Kvbeta2 reductase activity – biochemical, NADPH fluorescence, primary screen (AID 622;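 active = fluorescence slope higher than the sample average by over 3 SD, cut at about -0.22 in these data, passing the limit was not always enough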;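 note: slope of raw intensity against log time taken from 70 to 1610 s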); details: recombinant KvBeta, 4-cyanobenzaldehyde reduction, at 10 µM, stronger effect = higher value
Sequence of Voltage-gated potassium channel subunit beta-2 (Rattus norvegicus) (P62483 whole entry, looked up): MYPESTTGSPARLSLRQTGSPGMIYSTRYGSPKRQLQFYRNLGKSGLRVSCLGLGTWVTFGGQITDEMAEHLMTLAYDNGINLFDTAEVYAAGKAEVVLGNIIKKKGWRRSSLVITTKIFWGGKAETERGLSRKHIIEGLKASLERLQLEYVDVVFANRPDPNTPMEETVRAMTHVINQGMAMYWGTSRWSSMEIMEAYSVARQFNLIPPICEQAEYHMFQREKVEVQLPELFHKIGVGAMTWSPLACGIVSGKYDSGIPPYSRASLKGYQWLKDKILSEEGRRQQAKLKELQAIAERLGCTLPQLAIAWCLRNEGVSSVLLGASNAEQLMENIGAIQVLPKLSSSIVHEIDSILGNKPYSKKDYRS

[5] = target: Voltage-gated potassium channel subunit beta-2 (Rattus norvegicus) (UniProt P62483); experiment: enhancers of rat Kvbeta2 NADPH turnover – biochemical, NADPH fluorescence, primary screen (AID 623;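 active = NADPH fluorescence slope more negative than the mean of all samples by about 3 SD, 99.7% confidence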;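 note: fluorescence intensity change per second fitted from 20 to 320 s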); details: Recombinant KvBeta, NADPH fluorescence decrease slope, 10 min; at 10 µM; stronger effect = lower value
[6] = target: Alpha-2C adrenergic receptor (Homo sapiens) (UniProt P18825); experiment: compounds altering alpha2C-coupled GIRK flux – cell-based, HEK293 alpha2C/GIRK1/2, thallium flux, primary screen (AID 624); details: thallium flux BTC fluorescence, at 10 µM, actives lie on both sides;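 note: slope of fluorescence ratio to pre-addition baseline per second over 15 to 24 s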
Sequence of Alpha-2C adrenergic receptor (Homo sapiens) (P18825 whole entry, looked up): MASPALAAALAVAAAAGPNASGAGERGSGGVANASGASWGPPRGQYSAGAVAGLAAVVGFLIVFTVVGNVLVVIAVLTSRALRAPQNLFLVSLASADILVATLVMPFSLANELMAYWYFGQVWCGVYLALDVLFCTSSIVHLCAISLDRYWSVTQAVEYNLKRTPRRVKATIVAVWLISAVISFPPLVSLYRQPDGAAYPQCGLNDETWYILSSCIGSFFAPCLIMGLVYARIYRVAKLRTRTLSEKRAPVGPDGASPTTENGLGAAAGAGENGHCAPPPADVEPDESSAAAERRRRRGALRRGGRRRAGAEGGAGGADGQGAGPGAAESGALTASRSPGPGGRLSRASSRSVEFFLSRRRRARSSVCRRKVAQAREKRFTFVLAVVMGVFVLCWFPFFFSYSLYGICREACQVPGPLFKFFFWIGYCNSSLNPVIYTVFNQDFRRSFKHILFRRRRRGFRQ

[7] = blockers of RIG-like receptor reporter activation – cell-based, Sendai virus stimulus, luciferase, 10K MLSCN set, TLR/RLR signaling modifier project, primary screen (AID 602276;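 active = inhibition at or above 50% at 10 µM; inactive = inhibition below 50%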;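 note: firefly luciferase from ISG56 promoter only with Renilla not read in this screen; 0% = Sendai virus plus DMSO and 100% = medium plus DMSO without virus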); details: HEK293 RL24 IRF3 luciferase reporter, at 10 µM, stronger effect = higher value
[8] = TLR3 IRF3 reporter activation blockers – cell-based, poly I:C stimulus, luciferase, 10K MLSCN set, primary screen (AID 602277;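 active = inhibition of the reporter signal at or above 50%; inactive = inhibition below 50%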); details: HEK293-TLR3 RL24 IRF3 luciferase reporter, at 10 µM, stronger effect = higher value

Row | Structure (SMILES) | cell count [1] | inhibition [1] | inhibition of aggregation [2] | nuclei count [2] [%] | inhibition [3] | nuclei count [3] [%] | fluorescence slope [4] | NADPH fluorescence slope [5] | slope [6] | inhibition [7] | inhibition [8]
1 | CCOCCCNC(=O)c1ccc2c(c1)N(Cc1ccccc1)C(=O)CS2=O (stereo not drawn) | 754 | -7.4% (inactive) | -19% (inactive) | 94.2 | -20.2% (inactive) | 125 | -0.525 (inactive) | -1e-05 (inactive) | 0.00701 (inactive) | -4.11% (inactive) | 21% (inactive)
2 | Cc1ccc(OCCC(=O)OCC(=O)C(C)(C)C)cc1 | 542 | -8.3% (inactive) | -6.7% (inactive) | 101 | -9.5% (inactive) | 131 | -0.365 (inactive) | -5.3e-05 (inactive) | 0.0062 (inactive) | 12.7% (inactive) | 27.5% (inactive)
3 | Cc1ccc(S(=O)(=O)N(CCO)c2cc3c(s2)CCCC3)cc1 | 689 | -0.8% (inactive) | 20.5% (inactive) | 73.1 | -151% (inactive) | 117 | -0.404 (inactive) | -2.1e-05 (inactive) | 0.00447 (inactive) | 9.96% (inactive) | 21.8% (inactive)
4 | CC(C)n1c(NCc2c[nH]c3ccccc23)nc2ccccc21 | 489 | 1% (inactive) | 20.3% (inactive) | 54.6 | -5.1% (inactive) | 86.6 | -0.511 (inactive) | -4.3e-05 (inactive) | 0.00272 (inactive) | -4.81% (inactive) | -0.81% (inactive)
5 | COc1ccc(NC(=O)CSc2nnc(Cc3cccn3C)n2-c2ccc(F)cc2)cc1OC | 541 | -1.3% (inactive) | -0.2% (inactive) | 92.7 | -59.2% (inactive) | 118 | -0.588 (inactive) | -2.4e-05 (inactive) | 0.00584 (inactive) | 12.2% (inactive) | 27.1% (inactive)
6 | Cc1onc(-c2c(Cl)cccc2Cl)c1C(N)=O | 406 | 6.3% (inactive) | -2.8% (inactive) | 98.3 | -52% (inactive) | 98.7 | -0.5 (inactive) | 2.7e-05 (inactive) | 0.00603 (inactive) | -11.6% (inactive) | 7.29% (inactive)
7 | O=C1CC(N2CCN(c3cccc(C(F)(F)F)c3)CC2)C(=O)N1c1ccccc1 (stereo not drawn) | 622 | -1.5% (inactive) | -3.8% (inactive) | 117 | 64.7% (active) | 75.3 | -0.473 (inactive) | -1.5e-05 (inactive) | 0.00274 (inactive) | 7.76% (inactive) | 27.1% (inactive)
8 | CC1(c2ccc(Cl)cc2)NC(=O)N(CC(=O)NC(=O)NCc2ccco2)C1=O (stereo not drawn) | 482 | 2.9% (inactive) | -25.8% (inactive) | 102 | -48.5% (inactive) | 110 | -0.399 (inactive) | -4.4e-05 (inactive) | 0.00253 (inactive) | 14.9% (inactive) | 18.4% (inactive)
9 | CCN(CC)C1CCCCC1NS(=O)(=O)c1ccc(Cl)cc1 (stereo not drawn) | 528 | -9.2% (inactive) | 14.4% (inactive) | 96.8 | -17.6% (inactive) | 82.7 | -0.538 (inactive) | -1.7e-06 (inactive) | 0.00692 (inactive) | 45.1% (inactive) | 28% (inactive)
10 | O=C(Cn1nnc(-c2cc(Cl)ccc2-n2cnnn2)n1)N1CCCc2ccccc21 | 574 | -2.1% (inactive) | -3.1% (inactive) | 97.2 | -13.8% (inactive) | 105 | -0.425 (inactive) | -0.000127 (inactive) | 0.00585 (inactive) | 17.3% (inactive) | 23.2% (inactive)
11 | Cc1cc(C)n(CC(=O)O)n1 | 341 | -1.8% (inactive) | -4.2% (inactive) | 102 | -49.5% (inactive) | 121 | -0.317 (inactive) | -5.4e-05 (inactive) | 0.0047 (inactive) | 12.8% (inactive) | 18.3% (inactive)
12 | O=C(Nc1ccc(N2CCOCC2)cc1)c1cc2ccccc2o1 | 775 | -1.9% (inactive) | 7.2% (inactive) | 106 | -29.4% (inactive) | 97.9 | -0.479 (inactive) | 1.9e-05 (inactive) | 0.003 (inactive) | -72.9% (inactive) | -187% (inactive)
13 | CSc1cccc(NS(=O)(=O)c2ccccc2)c1 | 420 | -1.4% (inactive) | -3.4% (inactive) | 99.5 | -38% (inactive) | 106 | -0.283 (inactive) | -2.2e-05 (inactive) | 0.00527 (inactive) | 9.48% (inactive) | 27.9% (inactive)
14 | CCOC(=O)c1cn(CC)c2cc(N3CCOCC3)c(F)cc2c1=O | 249 | -5.5% (inactive) | 4.6% (inactive) | 72.9 | -45.9% (inactive) | 114 | -0.592 (inactive) | -1e-05 (inactive) | 0.00553 (inactive) | 3.57% (inactive) | 10.9% (inactive)
15 | Cc1ccc2cc(CN(Cc3ccc(F)cc3)Cc3nnnn3C3CCCC3)c(=O)[nH]c2c1 | 702 | -10.8% (inactive) | -13.3% (inactive) | 103 | -40.7% (inactive) | 98.8 | -0.311 (inactive) | -4.1e-05 (inactive) | 0.00514 (inactive) | 10.6% (inactive) | 13.8% (inactive)
16 | CC(C)Cn1c(N)c(C(=O)NCCN2CCOCC2)c2nc3ccccc3nc21 | 440 | -2.8% (inactive) | -15.6% (inactive) | 101 | -37.1% (inactive) | 81.3 | -0.0147 (inactive) | -9e-06 (inactive) | 0.00559 (inactive) | 19.1% (inactive) | 19.8% (inactive)
17 | CCOC(=O)c1cccc(NC(=O)CSc2nnc(-c3cccnc3)n2C)c1 | 505 | -0.3% (inactive) | 8.9% (inactive) | 97.6 | -100% (inactive) | 134 | -0.285 (inactive) | -5.6e-05 (inactive) | 0.00612 (inactive) | 8.88% (inactive) | 10.4% (inactive)
18 | O=C(Cn1cnc2c(cnn2-c2ccccc2)c1=O)NCCc1ccccc1 | 441 | 3.5% (inactive) | -9.4% (inactive) | 112 | -25% (inactive) | 113 | -0.535 (inactive) | -6.8e-07 (inactive) | 0.00728 (inactive) | 10.8% (inactive) | 17.4% (inactive)
19 | CN(Cc1ccco1)C(=O)Cn1c(=O)oc2cc(S(=O)(=O)NCc3ccccc3)ccc21 | 924 | 2.8% (inactive) | 20.1% (inactive) | 104 | -17.8% (inactive) | 96.6 | -0.55 (inactive) | 2.5e-05 (inactive) | 0.00749 (inactive) | 13.5% (inactive) | 10.8% (inactive)
20 | CCCc1cc(=O)[nH]c(/N=C(\N)Nc2ccccc2)n1 | 826 | 3.6% (inactive) | -12.7% (inactive) | 94.3 | -95.3% (inactive) | 138 | -0.431 (inactive) | -2.5e-05 (inactive) | 0.0048 (inactive) | 12.3% (inactive) | 16.6% (inactive)
21 | CC(=O)c1cccc(S(=O)(=O)NCC(c2ccco2)N2CCCCC2)c1 (stereo not drawn) | 707 | -2% (inactive) | -10% (inactive) | 107 | -140% (inactive) | 145 | -0.62 (inactive) | -1.6e-05 (inactive) | 0.0049 (inactive) | 5.82% (inactive) | 6.55% (inactive)
22 | Cc1ccc(-c2nnc(N(C)C(=O)c3ccccn3)s2)cn1 | 500 | 6.8% (inactive) | -1.4% (inactive) | 105 | -60.4% (inactive) | 97.9 | -0.495 (inactive) | -4.7e-05 (inactive) | 0.00529 (inactive) | -13% (inactive) | -49% (inactive)
23 | Oc1ccccc1-c1nnc(COc2ccc(Cl)cc2Cl)o1 | 766 | -8.5% (inactive) | -1.7% (inactive) | 127 | -23.4% (inactive) | 113 | -0.54 (inactive) | -2.9e-05 (inactive) | 0.00718 (inactive) | -0.185% (inactive) | -1.08% (inactive)
24 | CCN1CCN(Cc2nc3c(c(=O)[nH]c(=O)n3C)n2Cc2ccccc2Cl)CC1 | 584 | 1% (inactive) | 7.9% (inactive) | 71.4 | -20.8% (inactive) | 95.5 | -0.583 (inactive) | -3.1e-05 (inactive) | 0.00512 (inactive) | 9.74% (inactive) | 29% (inactive)
25 | C=CCOC(=O)CCC(=O)Nc1cc(OC)nc(OC)n1 | 653 | -12.9% (inactive) | -1.7% (inactive) | 109 | -0.8% (inactive) | 116 | -0.422 (inactive) | -4.9e-06 (inactive) | 0.00745 (inactive) | 12.4% (inactive) | 19.2% (inactive)
26 | CC(C)OC(=O)c1ccc(NC(=O)C2C3CC4OC(=O)C2C4C3)cc1 (stereo not drawn) | 324 | -10.5% (inactive) | -9.4% (inactive) | 103 | -115% (inactive) | 151 | -0.327 (inactive) | -6e-05 (inactive) | 0.00657 (inactive) | -44.9% (inactive) | -88.7% (inactive)
27 | CS(=O)(=O)N(Cc1nc2sc3c(c2c(=O)[nH]1)CCCC3)C1CCCCC1 | 352 | 0.8% (inactive) | -9.4% (inactive) | 106 | -6.2% (inactive) | 110 | -0.612 (inactive) | -4.9e-05 (inactive) | 0.00352 (inactive) | 4.56% (inactive) | 14.4% (inactive)
28 | Cn1c(=O)cc(NCCc2ccccc2)[nH]c1=O | 304 | 3.4% (inactive) | -8% (inactive) | 116 | -199% (inactive) | 156 | -0.43 (inactive) | -0.0001 (inactive) | 0.00647 (inactive) | 7.54% (inactive) | 27.3% (inactive)
